Tau fibril ThT – inhibitors of human tau fibril formation, thioflavin T binding | recombinant tau K18 P301L, heparin-induced fibrillization, ThT fluorescence | Potency, µM (top dose mostly 57.4 µM), for inactives: top-dose activity, negative = inhibition, usual class: inhibitors | 270,000 tested, 2.1% active; further: potency means the concentration at half of the fitted maximal effect; on the % scale 0 is the no-effect control and ±100 the full control effect; nearly all actives have a fitted effect of over 55% in size
Target sequence (P10636 561-689 P618L limits assumed): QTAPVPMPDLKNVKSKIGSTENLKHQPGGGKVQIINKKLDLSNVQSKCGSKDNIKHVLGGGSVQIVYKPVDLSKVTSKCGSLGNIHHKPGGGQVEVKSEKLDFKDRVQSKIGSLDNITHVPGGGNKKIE
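ThT emission at 510 nm, taken 1 hr after adding 30 uM dye, quantifies aggregates formed when 20 uM heparin acts on human tau K18 P301L for 6 hr at 37 C.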
CBFb RUNX1 block – inhibitors of human CBF-beta and RUNX1 interaction; Potency, µM (titrated, usually from 59.8 µM), for inactives: top-dose activity, negative = inhibition, most hits filed as inhibitors; AID 1477; 230,000 tested, under 10 active; AlphaScreen CBFb-His/RUNX1-biotin binding, biochemical; further: % of control where 0% means no effect
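Inhibition was taken as any reduction in AlphaScreen signal from the CBF-beta–RUNX1 pair (His and biotin tags, 30 nM each), measured after compound (15 min) and bead (90 min) incubations at room temperature.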
Tau FP inhib – tau fibrillization inhibition (FP); P10636; K18 P301L tau heparin fibrillization, Alexa594 FP, 6 h; Potency, µM (highest dose often 57.7 µM), inactives show at the top dose activity, negative = inhibition, hits mostly inhibitors; 280,000 tested, 0.39% active; further: potency means the concentration at half of the fitted maximal effect; on the % scale 0 is the no-effect control and ±100 the full control effect; nearly all actives have a fitted effect of over 55% in size
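FP of Alexa 594-tau after heparin (20 uM) induction. Substrate: human K18 P301L, 15 uM unlabeled, 0.24 uM labeled. Buffer 100 mM sodium acetate pH 7. 6 hr, 37 C.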
Tau fluor cs – counter-screen for tau fibril formation inhibitors | tau K18 P301L (four-repeat tau fragment) Alexa594 fluorescence, heparin fibrillization | 280,000 tested, 0.93% active | Potency, µM (top dose mostly 57.7 µM), for inactives: at the highest dose activity change, negative = decrease; further: potency means the concentration at half of the fitted maximal effect; on the % scale 0 is the no-effect control and ±100 the full control effect; nearly all actives have a fitted effect of over 55% in size
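Human K18 P301L tau (15 uM unlabeled plus 0.24 uM Alexa 594-labeled, final) in 100 mM sodium acetate pH 7 was mixed with compound and 20 uM heparin and incubated 6 hr at 37 C.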
KDM4E inh – inhibitors of human JMJD2E histone demethylase; 230,000 tested, 1.6% active; B2RXH2; Potency, µM (top dose mostly 57.1 µM), inactives show at the top dose activity change, negative = inhibition, most hits filed as inhibitors; AID 2147; JMJD2E catalytic domain, FDH-coupled NADH fluorescence (FDH is formaldehyde dehydrogenase);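 further: potency means the concentration at half of the fitted maximal effect; 0% = wells with enzyme and -100% = buffer wells without enzyme; nearly all actives have a fitted effect of over 50% in size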
Target sequence (B2RXH2 1-337 limits assumed): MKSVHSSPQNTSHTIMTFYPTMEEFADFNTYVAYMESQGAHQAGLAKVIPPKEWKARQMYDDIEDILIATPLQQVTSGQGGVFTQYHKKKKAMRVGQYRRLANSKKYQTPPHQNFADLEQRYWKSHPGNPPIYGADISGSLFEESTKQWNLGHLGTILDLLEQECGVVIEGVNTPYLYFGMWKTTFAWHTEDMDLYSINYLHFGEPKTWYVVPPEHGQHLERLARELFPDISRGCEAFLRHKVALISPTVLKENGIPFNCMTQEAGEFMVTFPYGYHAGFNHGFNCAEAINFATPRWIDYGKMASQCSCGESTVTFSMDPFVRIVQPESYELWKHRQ
Lamin A splicing – LMNA splicing modulation; Potency, µM (titrated, usually from 46.1 µM), without a hit: at the top dose ratio change, negative = inhibition, most hits filed as inhibitors; 200,000 tested, 0.01% active; AID 1487; HeLa LMNA splicing GFP/RFP minigene ratio, 48 h; active means well fitted inhibition curve with a large enough effect in the signal ratio, with a control signal flat, not every such curve was filed as active; inconclusive means small, poorly fitted or top-dose-only effect, or effect the other way, or a change in a side signal; the % refers to the signal ratio; further: potency means the concentration at half of the fitted maximal effect; on the % scale 0 is the no-effect control and ±100 the full control effect
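S3 HeLa cells stably expressing lamin A-EGFP splicing minigene plus DsRed2, 600 cells/well, 48 h compound exposure at 37C. Laser-scanning cytometry; analysed as GFP (500-530 nm)/RFP (575-640 nm) total intensity ratio; 0.5% DMSO vehicle.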
An asterisk follows results filed as active; u = inconclusive; x = no result shown; [ ] = remark or other dose. Shown are actives, neighbours in structure and some others; about 3.2% of the full set was active somewhere. Unless noted, the call rests on the fitted dose curve; in most records, active means well fitted curve in the direction sought with a large enough effect; inconclusive means small, poorly fitted or top-dose-only effect, or another doubt; inactive means no such curve, though single readings can be large; an effect the other way counts as inactive or inconclusive.

SMILES	Tau fibril ThT	CBFb RUNX1 block	Tau FP inhib	Tau fluor cs	KDM4E inh	Lamin A splicing
COc1ccccc1-c1nn2c(=O)cc(CN3CCN(S(=O)(=O)c4ccc(C)cc4)CC3)nc2s1	-5%	x	4%	-8%	x	u
CC(=O)c1cc(NC(=O)c2ccccc2)c(=O)oc1C	28µM*	1%	u	-14%	u	x
CCOC(=O)c1ccc(NC(=O)CC2Nc3cc(C)c(C)cc3NC2=O)cc1 (stereo unspecified)	u	x	9%	14µM*[quencher]	x	x
COCc1cc(C)nc2c1C(=O)NC(c1ccc(Br)cc1)N2Cc1ccccc1 (stereo unspecified)	0%	x	0%	-4%	x	x
CN(C)c1ncc2nc(-c3cccs3)c(=O)n(C[C@H]3CCCO3)c2n1	x	x	x	x	x	-1%
CCCOc1ccc(CN2C(=O)C(=O)c3cccc(C)c32)cc1	18µM*	x	-3%	-26%	x	x
N=C1S/C(=C\c2ccc(-c3cccc(Cl)c3)o2)C(=O)N1c1nccs1	3.5µM*	-8%	5%	-25%	9%	u
COc1cccc(CS(=O)(=O)c2nnnn2-c2ccccc2)c1	u	-8%	-3%	-8%	2%	x
Oc1c(Cl)cc(Cl)cc1C=Nc1ccccc1N1CCCC1	22µM*	-17%	-13%	u	u	-19%
CCOC(=O)c1cccc(N/C=C/C(=O)c2ccc(OC)c(OC)c2)c1	u	1%	6%	u	u	-15%
O=C1/C(=C\c2ccc3c(c2)OCO3)CCC/C1=C/c1ccc2c(c1)OCO2	4.5µM*	-15%	-7%	-23%	-18%	14%
CC1Cc2cc(S(=O)(=O)N3CCN(c4ccccc4F)CC3)ccc2N1C(=O)C1CCC1 (stereo unspecified)	-6%	x	-8%	-14%	x	-2%[46 µM]
CCS(=O)(=O)N1CCC(C(=O)N2CCc3ccccc3C2)CC1	u	5%	u	16µM*[quencher]	-2%	9%
CCCCc1nn2c(=O)cc(COC(=O)c3cccc(NC(=O)CCc4ccccc4)c3)nc2s1	u	x	-11%	-23%	x	-13%[46 µM]
C=C(C)COc1ccc(-c2[nH]ncc2Oc2ccccc2OC)c(O)c1	u	-3%	u	14µM*[quencher]	u	u
COC(=O)CC1(c2cccc3ccccc23)C(=O)c2ccccc2C1=O	16µM*	-18%	-5%	u	3%	-8%
COc1ccc(C2/C=C\CN(CC(C)C)C(Cc3ccccc3)C(=O)N2Cc2ccc(F)cc2)cc1 (stereo unspecified)	x	20%	x	x	x	x
COc1ccc(S(=O)(=O)N2CCC(c3nnnn3-c3ccccc3)CC2)cc1OC	-8%	x	0%	-29%	x	x
O=[N+]([O-])c1cccc(C2=N[C@@H](Cc3ccccc3)CO2)c1	u	-11%[89.1 µM]	13%[81.3 µM]	-22%[81.3 µM]	x	x
COc1cc(/C=C/C(=O)c2ccc(Cl)s2)cc(OC)c1O	14µM*	6%	5%	u	-13%	u
Cn1c(C(O)C(O)c2ccccc2)nc2ccccc21 (stereo unspecified)	1%	-4%	-3%	2%	u	u
COc1cc(/C=N/NC(=O)c2ccc3nc[nH]c3c2)ccc1O	x	-13%	-3%	-19%	-6%	x
O=C(N/N=C/c1ccccn1)c1cc(-c2ccccc2)nc2ccccc12	u	-25%	-7%	u	25µM*	x
CCCCCCCCCCCCCCCCCC(=O)OCC(C)O (stereo unspecified)	14µM*	-17%	u	u	x	x
O=C1NC(=S)S/C1=C\c1ccc(SCc2ccco2)o1	4.5µM*	x	u	u	u	13%
SMILES	Tau fibril ThT	CBFb RUNX1 block	Tau FP inhib	Tau fluor cs	KDM4E inh	Lamin A splicing
CCOc1ccccc1NC(=O)c1cc(S(=O)(=O)N2CCOCC2)cn1C	-1%	x	-14%	-15%	x	4%[46 µM]
COc1cc(/C=N/NC(=O)c2cccc([N+](=O)[O-])c2)cc(OC)c1O	u	1%	4%	-19%	4%	x
Cc1cccc2[nH]c3c(N4CC=C(c5ccc(F)cc5)CC4)ncnc3c12	u	-5%	u	14µM*[quencher]	u	x
CC1N(C)c2cc(NC(=O)c3ccco3)ccc2C1(C)C (stereo unspecified)	u	-11%	u	28µM*[fluorescent]	3%	u
COc1cccc(Nc2nc(-c3cccc(N4C(=O)c5ccccc5C4=O)c3)cs2)c1	u	-10%	u	7.9µM*[quencher]	-1%	-6%
C=CCSc1nnc2nc3c(nn12)c1cc(C)ccc1n3CC=C	28µM*	-17%	3%	-5%	-3%	u
COc1cc(/C=N\NC(=O)c2ccc(C)nc2)ccc1OC(=O)c1ccc2c(c1)OCO2	-4%	-9%	25µM*	-26%	u	x
O=C(N/N=C/c1cccs1)c1cc(-c2ccncc2)nc2ccccc12	-4%	-22%	-5%	-14%	10%	u
CCCSc1ncc(Cl)c(C(=O)Nc2nc3ccc(OCC)cc3s2)n1	-8%	x	-7%	-9%	x	x
O=C1NC(=Nc2ccccc2)S/C1=C\c1cccs1	x	-12%	-10%	-24%	-3%	x
CC(C)C(=O)Nc1cccc(NC(=O)c2cccc([N+](=O)[O-])c2)c1	-9%	1%	0%	-8%	5%	4%
c1ccc(Nc2cccc(Nc3ccccc3)c2)cc1	u	-16%	-1%	11µM*[quencher]	-17%	-2%
CCN(CC)c1ccc(N)cc1S(=O)(=O)Nc1ccccc1OC	25µM*	-7%	u	-23%	-14%	x
CCOC(=O)c1ccc(NS(=O)(=O)c2ccc3[nH]c4c(c3c2)CCCCC4)cc1	-7%	x	u	6.3µM*[quencher]	x	u
COc1ccccc1NC(=O)N1CCOc2ccccc21	u	x	4%	13µM*[quencher]	x	1%[46 µM]
CC1(C)OC(=O)C(=CNc2cccc(O)c2)C(=O)O1	-12%	4%	-3%	-10%	1%	-14%
COc1cccc(NC(=O)CCNS(=O)(=O)c2ccc3c(c2)CCCC(=O)N3)c1	-4%	x	-3%	-6%	x	-2%[46 µM]
O=C(CSC1=Nc2ccccc2N=C(c2ccc(F)cc2)C1)Nc1ccc(Cl)cc1	12%	x	-11%	-13%	x	5%[46 µM]
CCOC(=O)CN(Cc1ccccc1)C(C(=O)NC1CCCCC1)c1ccc(OC)cc1 (stereo unspecified)	u	x	-1%	-11%	x	x
COc1ccc(-c2cnnc(N/N=C/c3ccc(O)c(OC)c3)n2)cc1	1.8µM*	-13%	4%	u	1%	u
O=C(NCc1ccccc1F)c1ccc(CN2CC(=O)N3CCCCC3C2=O)cc1 (stereo unspecified)	-4%	x	-1%	1%	x	22%[46 µM]
Cc1ccc(CC2CC(=O)N(Cc3ccco3)C2=O)cc1 (stereo unspecified)	-20%	1%	-10%	-1%	4%	20%

Screening data as filed in PubChem BioAssay.
